The values that follow come from PubChem BioAssay.

SMILES strings stand for the structures. Calls of active or inactive are those of the source. No rule for the calls is given here.

The assay relates to Aerobactin synthetase IucA (Klebsiella pneumoniae, hypervirulent). Briefly: biochemical IucA inhibition screen of LOPAC library by absorbance (AID 1346212).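 Also: 100% = no compound wells and 0% = no enzyme wells.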 The settings on record: IucA enzyme assay, absorbance (OD) readout; hits give low values;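 tested at 8 µM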.
Broadly, the remaining activity is the signal under treatment as a percentage of the control signal. On to `COc1cc(N)c(Cl)cc1C(=O)OCCN1CCCCC1`, for which the remaining activity is 110% (inactive).
To `CC[C@H](C)[C@H]1O[C@]2(CC[C@@H]1C)C[C@@H]1C[C@@H](C/C=C(\C)[C@@H](O[C@H]3C[C@H](OC)[C@@H](O[C@H]4C[C@H](OC)[C@@H](O)[C@H](C)O4)[C@H](C)O3)[C@@H](C)/C=C/C=C3\CO[C@@H]4[C@H](O)C(C)=C[C@@H](C(=O)O1)[C@]34O)O2` belongs 114% (inactive); to `CC(C)(C)[C@]1(O)CCN2C[C@H]3c4ccccc4CCc4cccc(c43)[C@@H]2C1`, 105% (inactive).
Regarding `Cc1nc2c([nH]1)c(=O)n(C)c(=O)n2Cc1ccco1`, the remaining activity is 99.1% (inactive).
Turning to `O=C(O)/C=C1\CCCc2ccccc2C1O` (stereo not given), the remaining activity is 119% (inactive).
As for `Nc1ncnc2c1nc(Sc1ccc(Cl)cc1)n2C1OC2COP(=O)(O)O[C@@H]2[C@@H]1O` (stereo not given in full), the remaining activity was 108% (inactive).
To `O=C(c1ccc(OCCCc2cnc[nH]2)cc1)C1CC1` belongs 100% (inactive); to `N#Cc1c(-c2ccccc2)no[n+]1[O-]`, 125% (inactive).
Consider `N[C@@H](CC(=O)O)C(=O)O`, for which the remaining activity is 111% (inactive).
For `O=C(O)C1(C(=O)O)CCC1.[NH2-].[NH2-].[Pt+2]`, the remaining activity was 113% (inactive).
Regarding `OCCN1CCN(CCCN2c3ccccc3C=Cc3ccccc32)CC1`, the remaining activity is 117% (inactive).
Consider `Cc1cccc(C)c1NC(=O)C[N+](C)(C)C`, for which the remaining activity was 116% (inactive).
Consider `N[C@@H](CCCC(=O)O)C(=O)O`, for which the remaining activity was 110% (inactive).
Regarding `O=C(c1ccc(Cl)cc1)N1CCN(c2ccc([N+](=O)[O-])c3ncccc23)CC1`, the remaining activity is 120% (inactive).
Regarding `OC[C@H]1O[C@@H](n2cnc3c(NC4CCCC4)ncnc32)[C@H](O)[C@@H]1O`, the remaining activity is 117% (inactive).
Regarding `Cc1ccc(=O)n(-c2ccccc2)c1`, the remaining activity was 120% (inactive).
Consider `CC(C)c1ccc2c(c1)c(SC(C)(C)C)c(CC(C)(C)C(=O)O)n2Cc1ccc(Cl)cc1`, for which the remaining activity was 113% (inactive).
In the case of `CCCCCCCC/C=C\CCCCCCCC(=O)O`, the remaining activity was 119% (inactive).
For the molecule `CN1CC(O)C(O)C(O)C1CO` (stereo not given), the remaining activity is 105% (inactive).
Under `Cn1c(=O)c2[nH]c(-c3ccc(S(=O)(=O)O)cc3)nc2n(C)c1=O` stands 117% (inactive); under `Oc1cc2c(cc1O)CN(C(=S)NCCc1ccc(Cl)cc1)CCC2`, 97.8% (inactive).
For `OC[C@H]1NC[C@H](O)[C@@H](O)[C@@H]1O`, the remaining activity is 100% (inactive).
As for `c1ccc(CN2CCC3(CCCc4ccccc43)CC2)cc1`, the remaining activity is 103% (inactive).
`CN[C@H](CC(C)C)C(=O)N[C@H]1C(=O)N[C@@H](CC(N)=O)C(=O)N[C@H]2C(=O)N[C@H]3C(=O)N[C@H](C(=O)N[C@H](C(=O)O)c4cc(O)cc(O)c4-c4cc3ccc4O)[C@H](O)c3ccc(c(Cl)c3)Oc3cc2cc(c3O[C@@H]2O[C@H](CO)[C@@H](O)[C@H](O)[C@H]2O[C@H]2C[C@](C)(N)[C@H](O)[C@H](C)O2)Oc2ccc(cc2Cl)[C@H]1O`: the remaining activity was 98.6% (inactive).
On to `N=C(N)SCCc1cnc[nH]1`, for which the remaining activity is 122% (inactive).
On to `O=C(O)CP(=O)(O)O`, for which the remaining activity is 89.1% (inactive).
`CC#C[C@]1(O)CC[C@H]2[C@@H]3CCC4=CC(=O)CCC4=C3[C@@H](c3ccc(N(C)C)cc3)C[C@@]21C`: the remaining activity was 111% (inactive).
Turning to `O=C(CCNNC(=O)c1ccncc1)NCc1ccccc1`, the remaining activity was 115% (inactive).
Under `COc1cc(CC(=O)O)ccc1O` stands 83.1% (inactive); under `CCCCCCCCCCCCCCCC(=O)OC(CC(=O)O)C[N+](C)(C)C` (stereo not given), 116% (inactive); under `COc1ccc(CC(C)NCC(O)c2ccc(O)c(NC=O)c2)cc1` (stereo not given), 102% (inactive).
For the molecule `CN(C)CCCCSC(=N)N`, the remaining activity is 84.5% (inactive).
Take `C[C@@H]1C(=O)NC2=Nc3cccc(Cl)c3CN21`: the remaining activity is 121% (inactive).
For the molecule `Cc1ccccc1N1CCN(S(=O)(=O)C[C@@]23CC[C@H](CC2NC(=O)[C@H](N)CCS(C)(=O)=O)C3(C)C)CC1` (stereo not given in full), the remaining activity was 121% (inactive).
As for `OC[C@H]1O[C@@H](n2cnc3c(NCCc4ccccc4)ncnc32)[C@H](O)[C@@H]1O`, the remaining activity is 92.7% (inactive).
Under `Cc1cc(O)c2c(c1)C(=O)c1cc(O)cc(O)c1C2=O` stands 76.7% (inactive); under `CC1=C(/C=C/C(C)=C/C=C/C(C)=C/C=C/C=C(C)/C=C/C=C(C)/C=C/C2=C(C)C(=O)[C@@H](O)CC2(C)C)C(C)(C)C[C@H](O)C1=O`, 107% (inactive).
Take `O=C(O)C1CCCN(CCC=C(c2ccccc2)c2ccccc2)C1` (stereo not given): the remaining activity is 86.8% (inactive).
Consider `c1ccc(C2CN3CCSC3=N2)cc1` (stereo not given), for which the remaining activity was 92.5% (inactive).
`CN1Cc2sccc2C(c2ccc(O)c(O)c2)C1` (stereo not given): the remaining activity is 120% (inactive).
